# Results taken from PubChem BioAssay (NCI).
# The panel holds about 83,000 compounds, 20% with a hit somewhere; the sample as a whole holds those more often.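 48-hour exposure, single concentration, 96-well plates; percent growth endpoint where 0 means no net growth. Active: below 10.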 Calls of active or inactive are those of the source.
# System: PC-3 prostate
# Assay: NCI-60 one-dose screen, 48 h (100 = growth as untreated, 0 = no growth, -100 = all killed)
# Details: 10 µM
# Experimental: Growth inhibition of the PC-3 human tumor cell line is measured as a screen for anti-cancer activity. Cells are grown in 96 well plates and exposed to the test compound for 48 hours. Compounds are tested at a single concentration, which is 10^-5 M for most compounds. The reported endpoint is percent growth (GI% or GIPRCNT), where numbers from 0 - 100% represent growth inhibition, and numbers from -100% - 0 represent cell death. For example, a value of 40 represents 60% growth inhibition. A value of 0 means no net growth occurred over the course of the experiment. A value of -40 indicates 40% of cells at the beginning of the experiment died by the end of the experiment. A value of -100 means all cells are dead at the end of the experiment.
# NCI-60 Human Tumor Cell Lines Screen was performed using the standard one-dose NCI protocol, which is described in more detail at https://dtp.cancer.gov/discovery_development/nci-60/default.htm.
# Compounds with GIPRCNT values below 10 were considered active. Activity score was based on GIPRCNT using the following formula: […]
# Score is 0 for GIPRCNT values of 100 or above, 50 for GIPRCNT values of 0, and 100 for GIPRCNT values of -100.
row,Structure (SMILES),growth
1,FC(F)(F)c1ccc(-c2cnc(Br)nc2NC2CCCCCC2)cc1,5.8% (active)
2,CC(C)C[C@H](NC(=O)CCn1ccc2ccccc2c1=O)B(O)O,56% (inactive)
3,COc1cc(/C=C/C(=O)c2cc(-c3ccc(C(F)(F)F)cc3)ccc2O)cc(OC)c1OC,44.4% (inactive)
4,O=C(Nc1cccc(-c2nc3ccccc3[nH]2)c1)c1cccc(NC(=O)c2ccco2)c1,68.5% (inactive)
5,O=C(COc1ccc(Cl)cc1Cl)Oc1coc(CSc2nc3ccccc3s2)cc1=O,106% (inactive)
6,COc1ccc(N2CCN(c3nc(-c4ccccc4)c(C#N)c(=O)[nH]3)CC2)cc1,87.2% (inactive)
7,CC(CNC(Cc1ccccc1)c1ccccc1)NC(Cc1ccccc1)c1ccccc1 (stereo not given),40.7% (inactive)
8,CCCCCCCCCCCCCCCCCBr,92.6% (inactive)
9,CCCCCCCCCCCCc1ccc(C(=O)/C=C/C(=O)O)cc1,82.9% (inactive)
10,CCc1ccc(-c2nnc(COc3ccc(-c4nc5cc(Cl)c(Cl)cc5[nH]4)cc3OC)o2)cc1,52.6% (inactive)
11,CCC(OC(=O)CC(C)C)c1ccccc1 (stereo not given),94.8% (inactive)
12,Fc1ccc2[nH]c3c(NCCCN4CCOCC4)ncnc3c2c1,83% (inactive)
13,CCOC(=O)CNC(=O)Nc1ccc(Oc2ccc(NC(=O)NCC(=O)OCC)cc2)cc1,86.9% (inactive)
14,CC(=O)[C@H]1CC[C@H]2[C@@H]3CC[C@@H]4CC=C(C=O)C[C@]4(C)[C@H]3CC[C@]12C,78.5% (inactive)
15,CCCN(CCC)CCCNC(=O)c1cc2c(-c3ccc(OC)c(OC)c3)nn(C)c2s1,16.1% (inactive)
16,Cc1ccccc1[P+](Cc1ccccc1)(c1ccccc1)c1ccccc1,9.34% (active)
17,CCCCCCCCCCCCCC[n+]1ccccc1,-80.8% (active)
18,CC(=O)/C(=C\c1ccc(Cl)cc1)c1ccccc1,21.9% (inactive)
19,CCOC(=O)C(=O)Cc1cccnn1,91.7% (inactive)
20,COc1ccc2nc(/C=C/c3ccc(N(C)C)cc3)sc2c1,98.9% (inactive)

row,Structure (SMILES),growth
1,O=C(O)c1ccc(CNc2ccc(C(=O)CCl)cc2)cc1,91.9% (inactive)
2,NC(=O)C1CCCN(Cc2c[nH]c3ccccc23)C1 (stereo not given),91.2% (inactive)
3,CCN1CCN(c2nc(NNC(=O)c3cccc(OC)c3)nc(N3CCN(C(c4ccccc4)c4ccccc4)CC3)n2)CC1,41.9% (inactive)
4,O=C(Nc1ccc(OCc2nnc(-c3ccccc3)o2)c(F)c1)Nc1ccc(Cl)c(Cl)c1,55.6% (inactive)
5,CCCCCC(CCC)COC(=O)c1ccc(OC)cc1 (stereo not given),84.1% (inactive)
6,COc1ccc(-c2csc(NC(=O)CO[N+](=O)[O-])n2)cc1,80.7% (inactive)
7,O=C(CCl)N1c2ccccc2Sc2ccc3ccccc3c21,-86.6% (active)
8,CCOC(=O)Cn1nnc(-c2ccc(OCc3ccccc3F)cc2)n1,89% (inactive)
9,COc1ccc(CCc2nc3cc(-c4c(C)noc4C)ccc3n2CCN2CCOCC2)cc1,11.8% (inactive)
10,COc1ccc(-c2nnc(N3CCN(C(=O)CN4CCN(c5ccc(Cl)cc5)CC4)CC3)nc2-c2ccc(OC)cc2)cc1,25.6% (inactive)
11,CC1=CSC2=NC(c3ccc(Cl)c(Cl)c3)=CC(c3ccc(Cl)cc3)N12 (stereo not given),45.4% (inactive)
12,O=[N+]([O-])C1CC2C=CC1C2 (stereo not given),96.9% (inactive)
13,CC(C)=C1CCC(C)C/C1=N\N=C(N)N (stereo not given),87.9% (inactive)
14,CCCn1c(=O)c2c(nc(-c3cccc(OCCCCl)c3)n2C)n(CCC)c1=O,62.3% (inactive)
15,CCOC(=S)Sc1ccc([N+](=O)[O-])cc1[N+](=O)[O-],83.7% (inactive)
16,O=C(COCc1c(-c2ccccc2)no[n+]1[O-])Nc1nc(-c2ccc(Cl)cc2)cs1,95.7% (inactive)
17,Nc1ccn([C@@H]2O[C@H](COP(=O)(O)O[C@@H]3C[C@H](n4cc(F)c(=O)[nH]c4=O)O[C@@H]3COP(=O)(O)O[C@@H]3C[C@H](n4cc(F)c(=O)[nH]c4=O)O[C@@H]3COP(=O)(O)O[C@@H]3C[C@H](n4cc(F)c(=O)[nH]c4=O)O[C@@H]3COP(=O)(O)O[C@@H]3C[C@H](n4cc(F)c(=O)[nH]c4=O)O[C@@H]3COP(=O)(O)O[C@@H]3C[C@H](n4cc(F)c(=O)[nH]c4=O)O[C@@H]3COP(=O)(O)O[C@@H]3C[C@H](n4cc(F)c(=O)[nH]c4=O)O[C@@H]3COP(=O)(O)O[C@@H]3C[C@H](n4cc(F)c(=O)[nH]c4=O)O[C@@H]3COP(=O)(O)O[C@@H]3C[C@H](n4cc(F)c(=O)[nH]c4=O)O[C@@H]3COP(=O)(O)O[C@@H]3C[C@H](n4cc(F)c(=O)[nH]c4=O)O[C@@H]3COP(=O)(O)O[C@@H]3C[C@H](n4cc(F)c(=O)[nH]c4=O)O[C@@H]3COP(=O)(O)OCCOCCOCCOCCOCCOCCO)[C@H](O)C2O)c(=O)n1 (stereo not given in full),56.1% (inactive)
18,O=C1NN(c2ccccc2)C(c2cccnc2)=N/C1=C\c1cccnc1,92.1% (inactive)
19,COc1ccc(-c2nsc3c2NC(=O)CC3c2ccc(Cl)cc2)cc1 (stereo not given),82% (inactive)
20,Brc1ccc(-c2cn3ccnc3c(-c3ccc(Br)cc3)n2)cc1,66.3% (inactive)
